HCV inhibitor: HCV inhibition; Potency, µM (titrated, usually from 41.8 µM), without a hit: at the top dose activity change, negative = inhibition, usual class: inhibitors; 340,000 compounds, 3.4% hits; Huh7.5.1 HCVcc-Cre infection, luciferase reporter, 44 h; further: potency means the concentration at half of the fitted maximal effect; on the % scale 0 is the no-effect control and ±100 the full control effect
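Antiviral activity was scored by luciferase reporter output from cells infected with HCVcc-Cre (~0.5 moi) in presence of compound, 44 h infection period, cells seeded 1,000/well 4 h prior.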
Pf growth 96h: P. falciparum growth inhibition at 96 hours; Potency, µM (series often up to 28.7 µM), for inactives: top-dose activity change, negative = inhibition, most hits filed as inhibitors; 320,000 compounds, 6.9% hits; P. falciparum luciferase reporter growth, 96 h; further: potency means the concentration at half of the fitted maximal effect; on the % scale 0 is the no-effect control and ±100 the full control effect
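96 h incubation, 37 C, 5% CO2, of luciferase-reporter P. falciparum-infected RBCs (2% hematocrit, 0.05% parasitemia final) with test compounds; endpoint luminescence.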
Shiga toxin inh: Shiga toxin inhibition. inhibition, % at 38.7 µM. 290,000 compounds, 9.2% hits. Vero cells, Shiga toxin protein synthesis inhibition reporter; in the data active means inhibition mostly above about 28%, no sharp cut-off; inactive means mostly below about 43%; further: 0% is about no effect
HCMV inh: blocks human cytomegalovirus replication; AID 1259415; 410,000 compounds, 4.5% hits; activity change, negative = inhibition, % at 57.5 µM; HFF cells, HCMV-luciferase reporter, 72 h; active compounds read low; in the data active means activity change below about -60%; inconclusive means no clear call, values can overlap the other calls; inactive means above about -39%; further: on the % scale 0 is the no-effect control and ±100 the full control effect
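Steps: HFFs plated, 16 h 37C; compounds added; HCMV-luciferase added to MOI 1 PFU/cell; 72 h 37C; OneGlo reagent, 5 min room temperature; luminescence read, normalized to controls.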
Pf growth 48h: P. falciparum growth inhibition at 48 hours (one generation); AID 504832; P. falciparum luciferase growth in erythrocytes, 48 h; 310,000 compounds, 5.9% hits; Potency, µM (titrated, usually from 28.7 µM), for the others: at the highest dose activity change, negative = inhibition, hits mostly inhibitors; further: potency means the concentration at half of the fitted maximal effect; on the % scale 0 is the no-effect control and ±100 the full control effect
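Luciferase-expressing P. falciparum in infected erythrocytes (2% hematocrit, 0.1% parasitemia final) in RPMI 1640/0.5% Albumax were exposed to compound for 48 hours at 37 C, 5% CO2; growth read as luminescence.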
CHX counter: affects cycloheximide protein synthesis inhibition readout, counter-screen. cell reporter, cycloheximide protein synthesis inhibition counterscreen. max response, %. 300,000 compounds, 12% hits; in the data active means max response mostly above about 13%, no sharp cut-off; inactive means mostly below about 14%; further: read at 38.3 µM for the half of the compounds with a filed dose; 0% is about no effect
* marks the source's active call; other numbers are inactive results; i = inactive; ? = inconclusive; . = no result shown; ! = not active in a repeat; [ ] = remark or other dose. Compounds with a hit are over-represented: about 21% of the library has one in this group of screens. Unless noted, the call rests on the fitted dose curve; in most records, active means well fitted inhibition curve with a large enough effect; inconclusive means small, poorly fitted or top-dose-only effect, or another doubt; inactive means no such curve, though single readings can be large or run the other way.

SMILES	HCV inhibitor	Pf growth 96h	Shiga toxin inh	HCMV inh	Pf growth 48h	CHX counter
CN(C)C(=O)C1Cc2ccccc2CN1S(=O)(=O)c1cccs1 (configuration not stated)	4%	36%	10	-8	-20%	-3
COc1ccccc1-c1nc2ccccc2nc1-c1ccccc1	-19%	16%	-7	-63*	?	-2
Cc1cccc(-n2cc3c(=O)n(C)c(=O)n(C)c3c2)c1	7%	47%	21	-26	2%	-2
Cc1ccc(NC(=O)CN2C(=O)N/C(=C/c3cc(C)n(-c4ccc(C(=O)O)cc4)c3C)C2=O)cc1	11%	?	84*	-22	-19%	33
COc1ccccc1N1CCN(CCCCOc2ccc(C)cc2C)CC1	?	?	-6	24	18%	-4
O=C(OCCO)c1ccccc1O	.	.	4	.	.	4
COc1ccc(Cn2ccc3nc(C)c(C(=O)N4CCN(c5ccccc5OC)CC4)cc3c2=O)cc1	.	.	.	-7	.	.
Cn1cc(-c2cc3cnc(Nc4ccc5c(c4)OCO5)cc3n2C)cn1	.	.	.	-7	.	.
NC(=S)Nc1cccc2cc3ccccc3cc12	?	46%	78*	-105*	39%	43*
COc1cccc2c1Oc1ncccc1N(C(=O)CCC(=O)NCc1ccc(OC(C)C)cc1)C2	.	.	.	6	.	.
Cc1cc(C)n2nc(SC(C)C(=O)Nc3ccccc3F)nc2n1 (configuration not stated)	-7%	.	.	-9	.	.
COc1ccc(-c2nn(-c3ccccc3)cc2C(=O)N2CCN(C(=O)c3ccco3)CC2)cc1	0%	.	.	-19	.	.
CCCOC(=O)NC(CC)COC(=O)Nc1cccc(C)c1C (configuration not stated)	?	9.3µM*	25	-5	6%	7
COc1ccc(-c2nn(-c3ccccc3)cc2CNC[C@H]2O[C@@H](n3cnc4c(=O)[nH]c(N)nc43)[C@H](O)[C@@H]2O)cc1	.	.	.	-12	.	.
CCOC(=O)c1ccc(NC2=CC(c3ccc(O)c(OCC)c3)N(c3ccc(C(=O)OCC)cc3)C2=O)cc1 (configuration not stated)	.	.	.	19	.	.
CC12CCC3c4ccc(O)cc4CCC3C1CC(=NO)C2O (configuration not stated)	18%	.	.	-3	.	.
CCN(CC)c1ccc(NC(=O)/C=C\c2ccccc2Cl)cc1	?	1µM*	64*	8	?	27*
O=C(NNC(=S)Nc1ccc(Cl)cc1Cl)C1CC1	14%	-26%	21	49	36%	26*
CC1Cc2ccccc2N1C(=O)COC(=O)CSc1ccc(F)cc1 (configuration not stated)	11%	23%	.	-17	47%	.
CC(C)(C)OC(=O)N1CCc2nc(N3CCN(c4ncccn4)CC3)ncc2C1	.	.	.	2	.	.
O=c1oc(-c2ccccc2NS(=O)(=O)c2ccc3ccccc3c2)nc2ccccc12	1%	10µM*	-10	-32	5%	-4
CS(=O)(=O)c1ccc2nc(NC(=O)c3ccccc3)sc2c1	2%	4%	39*	135	184%	28*
Cc1cccc(C(=O)Nc2nc3ccc(S(C)(=O)=O)cc3s2)c1	?	-6%	88*	44	60%	36*
O=C(CN1CCc2ccccc2C1)Nc1ccccc1N1CCCCCC1	?	.	-4	.	13µM*	6
COC(=O)C1C(O)=C(C=Nc2ccc3ccccc3c2)C(=O)CC1(C)C (configuration not stated)	7%	-6%	17	-11	0%	15*
SMILES	HCV inhibitor	Pf growth 96h	Shiga toxin inh	HCMV inh	Pf growth 48h	CHX counter
CCOc1ccccc1NC(=O)NC1Cc2ccccc2C1	-6%	8.3µM*	12	.	?	0
Cc1nnc(SCC(=O)NC2CCCCCC2)n1C	-3%	11%	5	-7	4%	-1
COc1ccc2[nH]c(-c3cccc(F)c3)cc(=O)c2c1	4%[8.37 µM]	5.2µM*	52*	-62*	?	27*!
C/C(=N\N1C(=O)c2ccccc2NC1c1ccco1)c1ccccc1O (configuration not stated)	3.5µM*	17%	65*	-78*	43%	32*
O=C(NC1CC(=O)N(c2ccccc2)C1)c1ccc(S(=O)(=O)N2CCOCC2)cc1 (configuration not stated)	.	.	.	-31	.	.
Cc1ccsc1CNCc1cc(Cl)ccc1O	?	2.9µM*	.	-25	1.7µM*	.
COc1ccc(C(=O)NC(=S)NNC(=O)c2ccc(NC(=O)C(C)C)cc2)cc1	16µM*	?	17	0	?	-4
CCOc1ccc(CSC(=N)N)cc1Cl	-17%	?	-2	10	?	-3
CCOC(=O)N1CCN(C(=O)CN(C)S(=O)(=O)c2ccc(F)cc2)CC1	1%	9%	7	1	34%	5
Cc1ccc(C(=O)O)cc1S(=O)(=O)N1CCOCC1	0%	8.3µM*	-15	-6	2%	-1
COc1cc2nc(CN(C)Cc3nc4ccccc4c(=O)[nH]3)[nH]c(=O)c2cc1OC	0%	.	-15	76	?	-6
CCOc1ccc(OCCC(=O)N(CCCOC)c2c(N)n(Cc3ccccc3)c(=O)[nH]c2=O)cc1	?	0%	.	-23	?	.
COc1ccc(C(=O)Nc2ccc(N3CCCCC3)cc2)cc1Br	?	57%	66*	?	116%	37*
COc1ccc(OCC(O)CNC(=O)Nc2ccc(C(C)(C)C)cc2)cc1 (configuration not stated)	-22%	24%	20	-1	-2%	-3
CCOc1ccc(/C=C/C(=O)C(C(N)=O)=C2SCCS2)cc1	10%	?	57*	-73*	-77%	34*
CN(CC(=O)NC(=O)NC1CCCCC1)Cc1ccccc1	-3%	-15%	.	23	5%	.
CC1CCN(C(=O)CCCC(=O)N2CCC(C)CC2)CC1	7%	?	24*	-1	8%	19
Cc1ccc(N/C(N)=N/c2nc(CSc3nnc(C)s3)cc(=O)[nH]2)c(C)c1	-14%	0%	-1	-88*	?	-1
COc1ccc(NC(=S)Nc2cccc(S(=O)(=O)N3CCCCC3)c2)cc1	8%	10%	21	-64*	-7%	-1
COC(=O)c1ccc(/C=N/NC(=O)CC(=O)NCc2cccnc2)cc1	7%	-11%	42	-9	6%	-1
COC(=O)c1ccccc1NC(=O)CSc1nc(C)c(Cl)c(C)c1C#N	.	.	.	-13	.	.
CSc1nnc(-c2ccccc2N=Cc2c(C)[nH]n(-c3ccc4ccccc4c3)c2=O)c(=O)[nH]1	4%	80%	37	92	62%	33*
